# Compounds without any hit were thinned out: in the full panel of roughly 83,000, 20% have a hit.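 The endpoint reported here, percent growth, reads 100 for growth as untreated, 0 for no net growth and -100 for all cells dead.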 Values without a mark were called inactive. Active and inactive are the calls of the source. Rule for the calls: active = growth percent below 10; inactive = the rest.
# Tests used:
# Assay in all cases: NCI-60 one-dose screen, 48 h (100 = growth as untreated, 0 = no growth, -100 = all killed)
# Conditions in all cases: 10 µM unless noted
# NCI-H23 lung = system: NCI-H23 lung
# NCI-H226 lung = system: NCI-H226 lung
# NCI-H322M lung = system: NCI-H322M lung
# HOP-62 NSCLC = system: HOP-62 NSCLC
# NCI-H460 lung = system: NCI-H460 lung
# HOP-92 NSCLC = system: HOP-92 NSCLC
# NCI-H522 lung = system: NCI-H522 lung
# A549/ATCC NSCLC = system: A549/ATCC NSCLC
# 786-0 renal = system: 786-0 renal
# COLO 205 colon = system: COLO 205 colon
# DU-145 prostate = system: DU-145 prostate
# K-562 leukemia = system: K-562 leukemia
# MALME-3M melanoma = system: MALME-3M melanoma
# MDA-MB-231 breast = system: MDA-MB-231 breast
# SF-268 CNS = system: SF-268 CNS
# SF-295 CNS = system: SF-295 CNS
# SF-539 CNS = system: SF-539 CNS
# UACC-257 melanoma = system: UACC-257 melanoma
# M14 melanoma = system: M14 melanoma
# RXF 393 renal = system: RXF 393 renal
SMILES,growth (NCI-H23 lung) [%],growth (NCI-H226 lung) [%],growth (NCI-H322M lung),growth (HOP-62 NSCLC),growth (NCI-H460 lung),growth (HOP-92 NSCLC),growth (NCI-H522 lung),growth (A549/ATCC NSCLC),growth (786-0 renal),growth (COLO 205 colon),growth (DU-145 prostate),growth (K-562 leukemia),growth (MALME-3M melanoma),growth (MDA-MB-231 breast),growth (SF-268 CNS),growth (SF-295 CNS),growth (SF-539 CNS),growth (UACC-257 melanoma),growth (M14 melanoma),growth (RXF 393 renal)
Clc1cc2c(nn1)Nc1ccccc1S2,94.7,104,97.8%,97.5%,99.2%,83.6%,56.5%,91.7%,99.3%,116%,109%,98.2%,103%,114%,102%,108%,89%,73.5%,107%,
COC(=O)c1cc(=O)nc(N/N=C/c2ccco2)s1,106,97.8,96.2%,103%,106%,85.7%,103%,107%,114%,116%,112%,101%,108%,117%,106%,,108%,117%,121%,102%
Cc1c(C(=N)C(C#N)C#N)c(=N)oc2c1ccc1ccccc12,73.2,95,89.9%,93.6%,97.4%,73.1%,-3.19% (active),92.8%,94%,115%,103%,72.8%,111%,97.9%,88.4%,96.5%,94.1%,60.6%,88%,
CN(C)c1ncnc2c1ccn2C1OC(CO)C(O)C1O (stereo not given),54.5,72.7,3.23% (active),50.8%,45.6%,-6.76% (active),90.9%,61.4%,34.8%,54.3%,3.87% (active),50.4%,133%,0.0846% (active),40.1%,,67.8%,111%,58.7%,67.9%
O=S(=O)(NCCNc1nccc(-c2c(-c3ccc(F)cc3)nc3sccn23)n1)c1ccc(F)cc1,78.7,72.8,77.4%,84.4%,48.6%,82.7%,89.6%,49.3%,73.7%,58.8%,75.9%,56.7%,76.8%,78.4%,79.2%,,102%,102%,73.7%,70%
Cc1ccc(-c2nc(C(Cl)Cl)n3nc(-c4ccccc4)cc3n2)cc1,47.3,88,83.3%,3.61% (active),15.5%,-8.47% (active),100%,12%,17.8%,6.05% (active),-9.74% (active),21.2%,74.7%,11.5%,8.85% (active),66.2%,29.8%,94.1%,95.7%,
COc1cc(-c2nn(-c3cccc(NC(=O)c4ccc(Cl)c(C(F)(F)F)c4)c3)cc2-c2ccncc2)ccc1Cl,58.9,56.3,84.9%,53%,25.3%,22.5%,1.5% (active),23.3%,59.5%,69.4%,65.4%,8.65% (active),16.8%,25.8%,46.7%,,33%,23.5%,26.2%,-0.403% (active)
CCC(=O)OC1=CN2C(=NC(c3ccc(N)cc3)=CC2c2cc(OC)c(OC)c(OC)c2)S1 (stereo not given),84.8,75,63%,48.1%,16.7%,48.4%,40.6%,39.2%,72.1%,47%,-16.6% (active),6.1% (active),63.7%,67.1%,60.8%,,43.8%,37.1%,52.5%,35.1%
COc1cc(-c2nn(-c3cccc(NC(=O)c4ccccc4)c3)cc2-c2ccncc2)ccc1Cl,33.8,39.1,52.3%,27.1%,2.74% (active),9.19% (active),-29.6% (active),4.81% (active),21.3%,2.21% (active),11.6%,2.59% (active),22.4%,5.8% (active),18.7%,,-15% (active),8.64% (active),-3.82% (active),-19.2% (active)
COc1ccc(-c2cnnn2-c2nonc2-n2cccc2)cc1OC,67.8,88.8,96.8%,55.8%,40.7%,72%,27.4%,47.2%,88.3%,44.4%,80.9%,3.29% (active),25.1%,65.7%,71.8%,,,79.6%,39.9%,75.6%
C=CCSc1n[nH]c(-c2cccs2)n1,104,99.4,110%,94.3%,107%,94.7%,92%,98.8%,95.9%,137%,121%,85.6%,110%,121%,111%,106%,98.3%,76.4%,104%,
O=c1c2sc3ncccc3c2nnn1-c1ccccc1,99.1,100,114%,105%,106%,97.5%,111%,102%,100%,114%,115%,93.3%,105%,97.2%,102%,,102%,102%,108%,101%
Fc1ccc(Nc2nc(NCCNc3ccnc4cc(Cl)ccc34)nc(N3CCOCC3)n2)cc1,93,94.8,73.7%,85%,34.9%,-5.61% (active),48.1%,55.7%,53.6%,-85.7% (active),75%,1.44% (active),-63.1% (active),20.1%,66.6%,,69.3%,-88.8% (active),-42.7% (active),21.3%
O=S(=O)(NCCNc1nccc(-c2c(-c3cccc(O)c3)nc3sccn23)n1)c1ccc(F)cc1,87,91.8,90.4%,103%,67.3%,92.8%,64.4%,52%,77%,37.6%,78.6%,47.8%,18.3%,77.6%,73.3%,,96.5%,-0.678% (active),27.3%,52.5%
Cc1ccc(-c2cc3nc(-c4ccccc4)nc(C(Cl)Cl)n3n2)cc1,30.3,70.9,-85.9% (active),-60.1% (active),-48% (active),-81.5% (active),95.4%,-58.1% (active),-79.3% (active),-66.1% (active),-93.9% (active),20.2%,-3.1% (active),-49.7% (active),-56.6% (active),-69.8% (active),-60.4% (active),18.3%,96.2%,
COc1ccc(C2=Nn3c(nnc3-n3nc(C)cc3C)SC2)cc1,30.2,57.4,44.6%,29.7%,4.1% (active),11.2%,-9.16% (active),10.2%,17.7%,-42.5% (active),-15.9% (active),4.47% (active),49.9%,-7.82% (active),29.9%,,1.51% (active),64.7%,10%,4.22% (active)
O=C(CSC1CCc2ccccc21)N/N=C/c1ccccc1O (stereo not given),55.5,67.7,22.6%,47.5%,30.9%,77.4%,7.47% (active),48.2%,66.6%,45.7%,52.8%,,53.3%,45.2%,39.5%,,54.7%,,47.4%,75.1%

# Source: PubChem BioAssay (NCI)
